Assay outcomes deposited in PubChem by National Center for Advancing Translational Sciences (NCATS).
TDP1 block: TDP1 (human) enzyme inhibition; recombinant TDP1, AlphaScreen DNA substrate cleavage; hit rate 0.28% among 350,000; Potency, µM (titrated, usually from 130 µM), without a hit: at the top dose activity change, negative = inhibition, usual class: inhibitors; Q9NUW8; also: potency is read from the fitted curve at half-maximal effect; % is scaled to controls: 0 for no effect and ±100 for the full control effect; nearly all actives have a fitted effect of over 40% in size
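Recombinant E. coli-expressed Tdp1 (1 nM) preincubated with compound 15 min at RT, then 5'-biotin/3'-phosphotyrosine-FITC DNA substrate (15 nM) added for 5 min. AlphaScreen beads (10 ug/ml) added, 10 min RT; tyrosine-FITC cleavage read as signal loss.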
BAZ2B inh: blocks human BAZ2B; Potency, µM (titrated, usually from 114 µM), for the others: at the top dose activity change, negative = inhibition, hits mostly inhibitors; Q9UIF8; hit rate 4.4% among 360,000; AlphaScreen BAZ2B-H3K14Ac peptide displacement; also: potency is read from the fitted curve at half-maximal effect; % is scaled to controls: 0 for no effect and ±100 for the full control effect; nearly all actives have a fitted effect of over 60% in size
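BAZ2B 50 nM plus b-H3(5-23)K14Ac 50 nM, PBS pH 7.4/0.01% Tween-20, 30 min RT; compound added (max 110 uM), 30 min RT; streptavidin donor/Ni-chelate acceptor beads 10 ug/mL final, 20 min dark; AlphaScreen read.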
HP1b chromo inh: inhibitors of HP1-beta chromodomain binding to methylated histone tails; P83916; AlphaScreen HP1-beta / biotin-H3K9me3 peptide binding; Potency, µM (top dose mostly 114 µM), inactives show at the highest dose activity change, negative = inhibition, actives largely listed as inhibitors; hit rate 0.56% among 390,000; AID 540317; also: potency is read from the fitted curve at half-maximal effect; nearly all actives have a fitted effect of over 70% in size
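HP1-beta protein (50 nM final) preincubated 30 min at room temperature with biotinylated H3(1-18)K9me3 peptide (50 nM) in PBS pH 7.4, 0.01% Tween-20, then compound added for 30 min. AlphaScreen streptavidin donor/nickel chelate acceptor beads (10 ug/mL final), 30 min dark, luminescence read.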
Six1-Eya2 blk: Six1/Eya2 interaction inhibition; Q15475+O00167; AlphaScreen GST-Six1/His-Eya2 binding, biochemical; active compounds read low; activity change, % (test concentration not listed); hit rate 0.56% among 360,000; in the data active = activity change below about -65%; inconclusive = mostly about -30% to -63%; also: % is scaled to controls: 0 for no effect and ±100 for the full control effect
Target sequence (O00167 whole entry, looked up): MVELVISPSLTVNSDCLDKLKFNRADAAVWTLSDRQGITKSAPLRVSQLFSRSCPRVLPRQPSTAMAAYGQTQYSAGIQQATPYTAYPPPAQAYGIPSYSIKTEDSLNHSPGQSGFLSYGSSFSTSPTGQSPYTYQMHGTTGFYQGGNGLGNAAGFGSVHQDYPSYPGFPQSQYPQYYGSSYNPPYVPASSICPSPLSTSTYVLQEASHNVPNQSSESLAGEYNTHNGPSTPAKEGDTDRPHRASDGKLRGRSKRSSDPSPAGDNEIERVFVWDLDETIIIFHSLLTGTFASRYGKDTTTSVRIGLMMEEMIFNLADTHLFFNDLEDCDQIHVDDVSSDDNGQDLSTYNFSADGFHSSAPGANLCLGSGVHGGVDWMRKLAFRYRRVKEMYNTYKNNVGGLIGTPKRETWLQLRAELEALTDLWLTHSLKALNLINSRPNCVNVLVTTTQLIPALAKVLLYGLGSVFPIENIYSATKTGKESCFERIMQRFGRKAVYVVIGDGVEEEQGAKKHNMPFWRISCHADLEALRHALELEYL
Target sequence (Q15475 whole entry, looked up): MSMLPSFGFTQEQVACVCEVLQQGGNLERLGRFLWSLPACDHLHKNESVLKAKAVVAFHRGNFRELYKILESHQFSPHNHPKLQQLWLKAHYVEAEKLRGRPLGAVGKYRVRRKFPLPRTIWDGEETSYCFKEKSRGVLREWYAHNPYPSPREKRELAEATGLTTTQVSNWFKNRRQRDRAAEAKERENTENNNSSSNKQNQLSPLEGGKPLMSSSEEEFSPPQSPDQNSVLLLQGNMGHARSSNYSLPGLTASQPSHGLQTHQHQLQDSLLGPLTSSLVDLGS
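AlphaScreen luminescence read after one hour at 37 °C in darkness. Pin-transferred compounds met GST-Six1 and His-Eya2 protein (5X stock 250 nM/500 nM) plus glutathione donor and Ni-chelate acceptor beads (5X, 50 ug/mL).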
JMJD2A Tudor inh: blocks the human JMJD2A Tudor domain; AlphaScreen JMJD2A-Tudor / H3K4me3 peptide binding; Potency, µM (series often up to 114 µM), for the others: at the highest dose activity change, negative = inhibition, usual class: inhibitors; hit rate 4.4% among 390,000; also: potency is read from the fitted curve at half-maximal effect; % is scaled to controls: 0 for no effect and ±100 for the full control effect; nearly all actives have a fitted effect of over 50% in size
CtBP-E1A inh: blocks the CtBP interaction with E1A; hit rate 0.49% among 340,000; AlphaScreen GST-E1A/His-CtBP binding, 1536-well; active compounds read low; activity change, % (test concentration not listed); in the data active = activity change below about -65%; inconclusive = mostly about -30% to -63%; also: % is scaled to controls: 0 for no effect and ±100 for the full control effect
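AlphaScreen with 125 nM GST-E1A and 125 nM His-CtBP (5X stocks) in Tris pH 8.0, 300 mM NaCl, BSA, Tween 20, TCEP. Compounds preincubated 2 h at 37 deg C, then glutathione donor/nickel acceptor beads added for 1 h at 37 deg C in dark.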
* hit, by the source's call; ? = inconclusive; / = not tested or not shown; [ ] = dose if it differs, or a comment. Shown are actives, neighbours in structure and some others; about 5.3% of the full set was active somewhere. Unless noted, calls follow the shape of the dose curve; as a rule, active = well fitted inhibition curve with a large enough effect; inconclusive = small, poorly fitted or top-dose-only effect; inactive = no such curve, though single readings can be large or run the other way.

SMILES	TDP1 block	BAZ2B inh	HP1b chromo inh	Six1-Eya2 blk	JMJD2A Tudor inh	CtBP-E1A inh
CCOc1cc(N2CCOCC2)c(OCC)cc1NC(=O)C1CCCC1	5.7%	-2.8%	8.6%	-9.8	-7.6%	10.5
COc1cc2ccccc2cc1C(=O)NC(=S)Nc1cccc(C(=O)O)c1	/	79.4µM*	-9.2%	?	-27.8%	-29.1
Cc1ccc(C)c(N2CCN(CCCNC(=O)c3ccc4nc(N5CCCCC5)sc4c3)CC2)c1	2.5%	?	-10.9%	/	?	/
CCC1(c2ccccc2)NC(=O)N(CC(=O)Nc2ccccc2N2CCCC2)C1=O (stereo unspecified)	6.1%[0.505 µM]	-13.0%	-3.6%	0.0	-33.6%	-68.0*
COc1ccc(C2C(C(=O)c3ccco3)=C(O)C(=O)N2CCOCCO)cc1OC (stereo unspecified)	-8.3%	?	-2.5%	-1.3	?	1.5
COc1cc(CN2CCCN(C)CC2)cc([N+](=O)[O-])c1O	/	?	?	6.8	0.891µM*	14.5
Cc1ccc(NC(=S)NNc2ccc(C(=O)O)cc2[N+](=O)[O-])cc1C	/	/	50.1µM*	-29.0	7.94µM*	-2.9
O=C(OCC#CCSc1nnc(-c2cccc3ccccc23)o1)c1ccsc1	-5.6%	/	/	/	29.3%	/
COc1ccc(S(=O)(=O)NC(Cc2cnc[nH]2)C(=O)O)cc1 (stereo unspecified)	0.0%	-1.7%	4.9%	7.8	12.6µM*	-7.9
Oc1ccccc1-c1nnc(COc2ccc(Cl)cc2Cl)o1	-14.1%	4.4%	7.5%	2.0	39.8µM*	0.0
Cc1cc(O)c(/C=N/c2ccccn2)c(=O)o1	-7.8%	?	18.8%	-1.3	79.4µM*	-2.4
COc1cccc([C@@H]2Oc3ccc(OC)cc3/C(=N/O[C@@H](C)c3cc(-c4c(C)cc(C)cc4C)no3)[C@@H]2O)c1	7.9%[21 µM]	/	/	/	/	/
C#CCOCCOCCOCCNc1nc(N2CCN(C(=O)[C@H](C)n3cc(CCC(=O)O)nn3)CC2)nc(N2CCN(C(=O)[C@H](C)n3cc(CCC(=O)O)nn3)CC2)n1	/	/	21.0%	6.3	?	8.2
C#CCOCCOCCOCCNc1nc(N2CCN(C(=O)[C@H]([C@@H](C)CC)n3cc([C@@H](N)CC(C)C)nn3)CC2)nc(N2CCN(C(=O)[C@H]([C@@H](C)CC)n3cc([C@@H](N)CC(C)C)nn3)CC2)n1	3.8%	79.4µM*	6.5%	-6.8	?	-10.7
COc1ccc(N2CCC(CNC(=S)Nc3c(C)cc(C)cc3C)C2)cc1 (stereo unspecified)	11.2%	20µM*	7.08µM*	?	35.5µM*	-11.6
Cc1cccc(NC(=O)C(=O)NCC(c2cccnc2)N2CCN(Cc3ccccc3)CC2)c1 (stereo unspecified)	2.6%	-8.5%	40.8%	/	-3.9%	/
COc1cc([N+](=O)[O-])cc(/C=N/NC(=O)c2ccc(C)nc2)c1O	-6.9%	10µM*	15.6%	-88.1*	?	-94.6*
COc1cccc(NC(=O)CCc2c(C)nc3ncnn3c2C)c1	3.5%	-9.8%	35.6%	/	-16.8%	/
Cc1ccc(-n2c(C)nn(-c3ncc(C(F)(F)F)cc3Cl)c2=O)cc1	-1.1%	-5.9%	71.4%	0.0	-1.4%	0.5
Oc1c(Cl)cc(Cl)cc1CNc1ccccn1	/	0.8%	17.5%	-72.4*	-0.7%	?
C#CCOCCOCCOCCNc1nc(N2CCN(C(=O)[C@H]([C@@H](C)CC)n3cc([C@@H](N)CO)nn3)CC2)nc(N2CCN(C(=O)[C@H]([C@@H](C)CC)n3cc([C@@H](N)Cc4ccc(O)cc4)nn3)CC2)n1	3.8%	28.2µM*	2.1%	-13.6	50.1µM*	-11.1
CCOC(=O)c1nc(Nc2ccc(Nc3ccccc3)cc2)c2ccccc2n1	7.4%	15.8µM*	?	?	28.2µM*	-2.2
Cc1c(C)n(CC(O)CN2CCOCC2)c2ccccc12 (stereo unspecified)	-2.1%	/	70.8µM*	-3.7	22.4µM*	7.7
O=C(c1ccc(Cl)c(Cl)c1)N1CCN(c2ccccn2)CC1	2.5%	0.2%	38.0%	-12.2	-1.4%	-6.2
NC(=S)N/N=C/c1ccc(C(F)(F)F)cc1	-5.6%	-19.5%	23.1%	0.3	-23.0%	-8.8
SMILES	TDP1 block	BAZ2B inh	HP1b chromo inh	Six1-Eya2 blk	JMJD2A Tudor inh	CtBP-E1A inh
C#CCOC(=O)CN1C(=O)c2cccc3cccc(c23)C1=O	/	-4.7%	40.2%	-4.8	-13.3%	-1.2
O=C(Nc1ccccc1N1CCCC1)c1ccc([N+](=O)[O-])o1	8.9%	31.6µM*	-15.2%	-10.3	?	-20.8
COc1cccc(CSc2nc(-c3ccccc3F)nc3c2Cc2c(CO)cnc(C)c2O3)c1	-5.1%	-14.4%	46.0%	/	1.5%	/
COc1ccc(S(=O)(=O)NCc2ccccn2)cc1NC(=O)c1ccc(C)cc1	-0.5%	-37.2%	16.1%	-8.3	6.31µM*	0.4
CCCCn1c(NCc2cc(Cl)ccc2O)nc2ccccc21	0.9%	4.1%	48.2%	/	-8.0%	/
CC(C)N(Cc1ccccc1)c1ncnc2c1nnn2C	2.6%	1.7%	5.4%	/	-9.7%	/
C#CCOCCOCCOCCNc1nc(N2CCN(C(=O)CCCCCCCCCCNC(=O)Cn3cc(CCCCCN)nn3)CC2)nc(N2CCN(C(=O)CCCCCCCCCCNC(=O)[C@H](CO)n3cc(CCCCCN)nn3)CC2)n1	12.0%	?	3.4%	-8.0	?	-12.1
Cc1cc(-c2n[nH]c(=S)n2-c2ccccc2C)cs1	2.6%	-4.5%	20.5%	0.2	35.5µM*	6.4
CC(C)(C)c1ccc(/C=C/C(=O)Nc2ccc(S(N)(=O)=O)cc2)cc1	/	-3.0%	32.3%	/	-22.8%	/
CCC(=O)Nc1cccc(C2=NOC3(C2)C[C@@H](C(N)=O)N(C(=O)COc2ccc(Cl)cc2)C3)c1 (stereo partly specified)	3.5%	0.7%	22.3%	3.5	-13.3%	-0.2
CCN(CC)c1ccc(/C=C2\C(=O)c3ccc(C(=O)O)cc3C2=O)cc1	-5.1%	14.1µM*	39.8µM*	-15.1	44.7µM*	18.6
Nc1nc(NC(=O)/C=C\C(=O)O)nn1-c1ccccc1	5.3%	22.4µM*	43.2%	-2.2	-16.5%[11.4 µM]	/
CCN(CCO)Cc1cn[nH]c1-c1ccc(C)c(C)c1	-2.0%	56.2µM*	?	-1.0	3.55µM*	7.2
CCc1nc(Nc2ccc(N3CCN(C(C)=O)CC3)cc2)c2oc3ccccc3c2n1	14.7%	50.1µM*	-0.4%	-17.4	?	-5.3
FC(F)(F)c1cnc(-n2cc[nH]c2=S)c(Cl)c1	2.0%	13.3%	29.1%	0.0	79.4µM*	0.2
Cc1ccccc1C(=O)Nc1cccc(C(=O)N/N=C/c2cc(Cl)cc([N+](=O)[O-])c2O)c1	-10.8%	22.4µM*	?	?	50.1µM*	-73.0*
COc1cc(OC)c(OC)cc1CNCc1ccco1	/	?	?	0.0	2.82µM*	-10.9
Cc1ccccc1S(=O)(=O)Cc1ccc(C(=O)N2CCN(c3cccc(Cl)c3)CC2)o1	1.2%	?	7.2%	/	-27.9%	/
CN(C)CCCN(C(=O)CCSc1ccccc1)c1nc2cc3c(cc2s1)OCO3	4.8%	?	1.1%	-8.1	-28.3%	-21.3
CC(=O)OCC1OC(n2cnc3c(Cl)nc(Cl)nc32)C(OC(C)=O)C1OC(C)=O (stereo unspecified)	16.4%[56.1 µM]	/	/	/	/	/
Cc1c(NC(=O)C(=O)/C=C(\O)c2ccc(Br)cc2)c(=O)n(-c2ccccc2)n1C	5.6%	?	-17.5%	-0.6	25.1µM*	0.9
